High-throughput results: PubChem BioAssay, The Scripps Research Institute Molecular Screening Center
CHRM1 PAM: human M1 muscarinic receptor positive allosteric modulators, primary screen, CHO-K1 cells, Fluo-8 calcium fluorescence, 1536-well; 0.088% of 360,000 active; activation, % at 3 µM; AID 588819, 2011; CHO-K1 hM1, ACh EC20; 0% = ACh EC20, 100% = maximal ACh; in the data active = activation above about 19%, passing the limit was not always enough
Target sequence (P11229 whole entry, looked up): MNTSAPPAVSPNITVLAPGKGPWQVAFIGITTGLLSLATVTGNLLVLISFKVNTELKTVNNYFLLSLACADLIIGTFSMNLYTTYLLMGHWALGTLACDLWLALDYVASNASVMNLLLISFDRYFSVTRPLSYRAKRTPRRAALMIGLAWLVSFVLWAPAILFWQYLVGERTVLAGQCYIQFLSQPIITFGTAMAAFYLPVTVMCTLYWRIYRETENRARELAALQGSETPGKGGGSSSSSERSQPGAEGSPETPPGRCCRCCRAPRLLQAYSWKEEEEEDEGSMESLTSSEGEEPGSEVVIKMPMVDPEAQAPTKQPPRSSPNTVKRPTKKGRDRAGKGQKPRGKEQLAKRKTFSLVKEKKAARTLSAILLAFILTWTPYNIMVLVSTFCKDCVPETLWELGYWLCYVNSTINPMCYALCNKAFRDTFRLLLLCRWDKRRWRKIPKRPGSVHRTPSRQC
M1 ag parental: counter-screen for M1 agonists: effect in parental CHO-K1 cells; 0.48% of 360,000 active; Fluo-8 calcium fluorescence; scaled to maximal ATP response, vehicle zero; activation, % at 3 µM; in the data active = activation above about 15%;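 note: untransfected CHO-K1 host cells lacking M1 receptor as counterscreen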
M1 antag: human M1 muscarinic receptor antagonists, primary screen, CHO-K1 cells, Fluo-8 calcium fluorescence, 1536-well | Muscarinic acetylcholine receptor M1 (Homo sapiens), P11229 | CHO-K1 hM1, ACh EC80 antagonist | inhibition, % at 3 µM | 1.3% of 360,000 active;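 active = percent inhibition above its own plate's cutoff, namely the mean of that plate's compound wells plus 3 SD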;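 note: peak over basal fluorescence ratio during 140 s after agonist addition; 0% = ACh EC80 plus DMSO and 100% = DMSO alone without agonist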
CHO-K1 Ca PAM: nonselective calcium activators in parental CHO-K1 cells, primary screen, counter-screen for M1 PAM project, cell-based, Fluo-8 calcium fluorescence, full deck, 1536-well | ATP EC20; 0% at ATP EC20, 100% at ATP max | 0.02% of 360,000 active | AID 602247, 2012 | activation, % at 3 µM;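 active = activation above the run cutoff, the mean activation of all test compounds plus 3 SD, cut at about 40% in these data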;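 note: peak over basal fluorescence ratio in a 140 s read after ATP addition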
CHO-K1 Ca antag: counter-screen for M1 antagonists: effect in parental CHO-K1 cells; ATP-induced calcium, Fluo-8 fluorescence; inhibition, % at 3 µM; 0.6% of 360,000 active;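 active = inhibition above a per-plate cutoff, the plate's mean sample inhibition plus 3 SD, cut at about 24% in these data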;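 note: 0% = DMSO plus EC80 ATP and 100% = DMSO alone without ATP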
CHRM1 agonist: human M1 muscarinic receptor agonists, primary screen, Fluo-8 calcium fluorescence, CHO-K1 cells, HTS | Muscarinic acetylcholine receptor M1 (Homo sapiens), P11229 | CHO-K1 hM1, agonist mode; 0% DMSO, 100% acetylcholine EC100 | activation, % at 3 µM | 0.33% of 360,000 active | AID 588814, 2011;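 active = activation above the run's mean compound activation plus 3 SD, cut at about 16% in these data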;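 note: peak over basal fluorescence ratio within a 140 s kinetic read after compound addition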
Starred values were filed as active, the others as inactive. Hits are enriched below; roughly 2.4% of the tested compounds scored in any of these assays.

How did Cc1sc2ncnc(NCC(O)c3ccccc3)c2c1C (stereo not drawn) do in these assays?
CHRM1 PAM: -11; M1 ag parental: 17*; M1 antag: 16; CHO-K1 Ca PAM: 7; CHO-K1 Ca antag: 14; CHRM1 agonist: -1

What do the screens show for `COc1cccc(CN2CC(C(=O)NC3CCC3)CCC2=O)c1` (stereo not drawn)?
CHRM1 PAM: 7; M1 ag parental: 1; M1 antag: -16; CHO-K1 Ca PAM: 16; CHO-K1 Ca antag: -11; CHRM1 agonist: -1

How did Cc1cc(OCC(=O)Nc2ccc(CN3CCOCC3)cc2)ccc1Cl do in these assays?
CHRM1 PAM: 5; M1 ag parental: 12; M1 antag: 4; CHO-K1 Ca PAM: -11; CHO-K1 Ca antag: 12; CHRM1 agonist: -1

How did CCOC(=O)C1CCCN(Cc2cc(OC)c(O)c(OC)c2)C1 (stereo not drawn) do in these assays?
CHRM1 PAM: -15; M1 ag parental: 0; M1 antag: 6; CHO-K1 Ca PAM: 2; CHO-K1 Ca antag: -1; CHRM1 agonist: 42*

Results for O=C(CCNC(=O)c1ccc(Cl)cc1)Nc1ncccc1O ?
CHRM1 PAM: 14; M1 ag parental: 0; M1 antag: -21; CHO-K1 Ca PAM: -7; CHO-K1 Ca antag: -1; CHRM1 agonist: 1

How did CC(=O)c1ccc(S(=O)(=O)N2CCC(c3nnc(SCCN4CCCC4)n3C)CC2)cc1 do in these assays?
CHRM1 PAM: -6; M1 ag parental: 0; M1 antag: -2; CHO-K1 Ca PAM: 14; CHO-K1 Ca antag: -6; CHRM1 agonist: -12

How did COc1ccc(/C=C2/Sc3ccc(C(=O)N4CCOCC4)cc3NC2=O)cc1OC do in these assays?
CHRM1 PAM: 4; M1 ag parental: 2; M1 antag: -4; CHO-K1 Ca PAM: 14; CHO-K1 Ca antag: -21; CHRM1 agonist: 0

How did COc1ccc(-c2noc(CCCC(=O)NC3CCCC3)n2)cc1 do in these assays?
CHRM1 PAM: -13; M1 ag parental: 14; M1 antag: 10; CHO-K1 Ca PAM: -4; CHO-K1 Ca antag: 4; CHRM1 agonist: -1

How did Cc1cc(C)cc(NC(=S)N2CCN(C(=O)c3ccco3)CC2)c1 do in these assays?
CHRM1 PAM: 16; M1 ag parental: -1; M1 antag: -8; CHO-K1 Ca PAM: -28; CHO-K1 Ca antag: 25*; CHRM1 agonist: 3

Results for Cc1nc2c(OCc3ccc(C#N)cc3)cccn2c1N(C)C(=O)CCC1CCCC1 ?
CHRM1 PAM: -32; M1 ag parental: 7; M1 antag: 40*; CHO-K1 Ca PAM: 13; CHO-K1 Ca antag: -7; CHRM1 agonist: 1

How did CC(=O)c1cccc(OCC(=O)N(Cc2ccco2)c2c(N)n(Cc3ccccc3)c(=O)[nH]c2=O)c1 do in these assays?
CHRM1 PAM: 5; M1 ag parental: 0; M1 antag: -4; CHO-K1 Ca PAM: 20; CHO-K1 Ca antag: -15; CHRM1 agonist: -5

What do the screens show for `Cc1[nH]c2ccccc2c1C(c1ccccn1)N1CCCC1` (stereo not drawn)?
CHRM1 PAM: 17; M1 ag parental: 0; M1 antag: -25; CHO-K1 Ca PAM: 15; CHO-K1 Ca antag: -9; CHRM1 agonist: 0

How did COc1ccc(C(=O)NCc2cccs2)cc1S(=O)(=O)N1CCOCC1 do in these assays?
CHRM1 PAM: 6; M1 ag parental: 1; M1 antag: -4; CHO-K1 Ca PAM: -1; CHO-K1 Ca antag: -6; CHRM1 agonist: -4

How did CCN1CCC2(CC1)N=C(c1ccc(F)cc1)C(=S)N2 do in these assays?
CHRM1 PAM: -22; M1 ag parental: 4; M1 antag: 39*; CHO-K1 Ca PAM: 11; CHO-K1 Ca antag: -8; CHRM1 agonist: -8

What do the screens show for `O=C1C2CCCCC2C(=O)N1c1ccc(NC2CCN(Cc3ccccc3)CC2)c([N+](=O)[O-])c1` (stereo not drawn)?
CHRM1 PAM: -26; M1 ag parental: 0; M1 antag: 48*; CHO-K1 Ca PAM: 9; CHO-K1 Ca antag: -6; CHRM1 agonist: -8

What do the screens show for `O=c1c2cc(Br)ccc2nc2n1CCCCC2`?
CHRM1 PAM: -20; M1 ag parental: 0; M1 antag: 86*; CHO-K1 Ca PAM: -24; CHO-K1 Ca antag: -4; CHRM1 agonist: -4
